We go through ten molecules from PubChem BioAssay.

Active and inactive are the calls of the source.

Test [1] is described as follows: binders of probe aFSTL3 on microarray, primary screen, stem cell growth factor project, biochemical, small-molecule microarray, fluorescence 635/667 (AID 1064).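 Also: measures binding of the biotinylated anti-FSTL3 antibody to printed compounds.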 The settings on record: higher = more signal.
Test [2] is described as follows: binders from COS7 lysate, DM2A8 probe, primary screen, torsin A project, cell lysate, small-molecule microarray, fluorescence 635/667 (AID 1065). The conditions noted are these: higher = more signal, COS7 lysate expressing mutant human TOR1A.
Test [3] in a line: binders of probe aFGF2 on microarray, primary screen, stem cell growth factor project, biochemical, small-molecule microarray, fluorescence 635/667 (AID 1067).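 Also: measures binding of biotinylated aFGF2 protein to printed compounds on slides; z-score merges feature fluorescence and signal-to-noise across triplicate slides.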 The settings on record: higher = more signal.
The nature of test [4]: binders of probe aFGF10 on microarray, primary screen, stem cell growth factor project, biochemical, small-molecule microarray, fluorescence 635/667 (AID 1071).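 Also: score merges 667 nm spot intensity and signal to noise from triplicate slides.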 The conditions noted are these: higher = more signal.
Test [5] has as its target Neurogenic locus notch homolog protein 2 (Homo sapiens) (UniProt Q04721). The test is described as follows: Notch2 binders on small-molecule microarrays, primary screen, biochemical, small-molecule microarray, 635 nm fluorescence, stem cell growth factors (AID 1073). The conditions noted are these: Notch2 binding, higher = more signal.
Test [6] deals with Pro-neuregulin-1, membrane-bound isoform (Homo sapiens) (UniProt Q02297). Put plainly: NRG1 binders on small-molecule microarrays, primary screen, psychiatric disease protein project, biochemical, small-molecule microarray, fluorescence 635/667 (AID 1075).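 Also: score combines 667 nm spot fluorescence with signal to noise.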 The conditions noted are these: NRG1 binding, 635 nm fluorescence, higher = more signal.
Test [7] concerns Neuregulin-1 EGF-like domain. Put plainly: binders of neuregulin-1 EGF-like domain, primary screen, biochemical, small-molecule microarray, 635 nm fluorescence (AID 1081).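 Also: binding of the protein to compounds printed on small-molecule microarray slides.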 The conditions noted are these: small-molecule microarray binding, higher = more signal.
Test [8] in a line: FRG1 promoter luciferase signal modulators, primary screen, FRG1 inhibition for FSHD, cell-based, C2C12 myotubes, firefly/Renilla luciferase, luminescence (AID 1084). The settings on record: higher = more signal, called active from +8 up or from −8 down.
A short description of test [9]: binders of probe aFST on microarray, primary screen, stem cell growth factor project, biochemical, small-molecule microarray, fluorescence 635/667 (AID 1086).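 Also: score merges 667 nm fluorescence with signal-to-noise of each printed compound spot.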 The conditions noted are these: higher = more signal.
Test [10] in a line: binders of probe aHhip on microarray, primary screen, stem cell growth factor project, biochemical, small-molecule microarray, fluorescence 635/667 (AID 1087).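 Also: score merges spot fluorescence at 667nm with spot signal to noise ratio.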 The settings on record: higher = more signal.

Chain of Neurogenic locus notch homolog protein 2 (Homo sapiens) (Q04721 whole entry, looked up, canonical isoform): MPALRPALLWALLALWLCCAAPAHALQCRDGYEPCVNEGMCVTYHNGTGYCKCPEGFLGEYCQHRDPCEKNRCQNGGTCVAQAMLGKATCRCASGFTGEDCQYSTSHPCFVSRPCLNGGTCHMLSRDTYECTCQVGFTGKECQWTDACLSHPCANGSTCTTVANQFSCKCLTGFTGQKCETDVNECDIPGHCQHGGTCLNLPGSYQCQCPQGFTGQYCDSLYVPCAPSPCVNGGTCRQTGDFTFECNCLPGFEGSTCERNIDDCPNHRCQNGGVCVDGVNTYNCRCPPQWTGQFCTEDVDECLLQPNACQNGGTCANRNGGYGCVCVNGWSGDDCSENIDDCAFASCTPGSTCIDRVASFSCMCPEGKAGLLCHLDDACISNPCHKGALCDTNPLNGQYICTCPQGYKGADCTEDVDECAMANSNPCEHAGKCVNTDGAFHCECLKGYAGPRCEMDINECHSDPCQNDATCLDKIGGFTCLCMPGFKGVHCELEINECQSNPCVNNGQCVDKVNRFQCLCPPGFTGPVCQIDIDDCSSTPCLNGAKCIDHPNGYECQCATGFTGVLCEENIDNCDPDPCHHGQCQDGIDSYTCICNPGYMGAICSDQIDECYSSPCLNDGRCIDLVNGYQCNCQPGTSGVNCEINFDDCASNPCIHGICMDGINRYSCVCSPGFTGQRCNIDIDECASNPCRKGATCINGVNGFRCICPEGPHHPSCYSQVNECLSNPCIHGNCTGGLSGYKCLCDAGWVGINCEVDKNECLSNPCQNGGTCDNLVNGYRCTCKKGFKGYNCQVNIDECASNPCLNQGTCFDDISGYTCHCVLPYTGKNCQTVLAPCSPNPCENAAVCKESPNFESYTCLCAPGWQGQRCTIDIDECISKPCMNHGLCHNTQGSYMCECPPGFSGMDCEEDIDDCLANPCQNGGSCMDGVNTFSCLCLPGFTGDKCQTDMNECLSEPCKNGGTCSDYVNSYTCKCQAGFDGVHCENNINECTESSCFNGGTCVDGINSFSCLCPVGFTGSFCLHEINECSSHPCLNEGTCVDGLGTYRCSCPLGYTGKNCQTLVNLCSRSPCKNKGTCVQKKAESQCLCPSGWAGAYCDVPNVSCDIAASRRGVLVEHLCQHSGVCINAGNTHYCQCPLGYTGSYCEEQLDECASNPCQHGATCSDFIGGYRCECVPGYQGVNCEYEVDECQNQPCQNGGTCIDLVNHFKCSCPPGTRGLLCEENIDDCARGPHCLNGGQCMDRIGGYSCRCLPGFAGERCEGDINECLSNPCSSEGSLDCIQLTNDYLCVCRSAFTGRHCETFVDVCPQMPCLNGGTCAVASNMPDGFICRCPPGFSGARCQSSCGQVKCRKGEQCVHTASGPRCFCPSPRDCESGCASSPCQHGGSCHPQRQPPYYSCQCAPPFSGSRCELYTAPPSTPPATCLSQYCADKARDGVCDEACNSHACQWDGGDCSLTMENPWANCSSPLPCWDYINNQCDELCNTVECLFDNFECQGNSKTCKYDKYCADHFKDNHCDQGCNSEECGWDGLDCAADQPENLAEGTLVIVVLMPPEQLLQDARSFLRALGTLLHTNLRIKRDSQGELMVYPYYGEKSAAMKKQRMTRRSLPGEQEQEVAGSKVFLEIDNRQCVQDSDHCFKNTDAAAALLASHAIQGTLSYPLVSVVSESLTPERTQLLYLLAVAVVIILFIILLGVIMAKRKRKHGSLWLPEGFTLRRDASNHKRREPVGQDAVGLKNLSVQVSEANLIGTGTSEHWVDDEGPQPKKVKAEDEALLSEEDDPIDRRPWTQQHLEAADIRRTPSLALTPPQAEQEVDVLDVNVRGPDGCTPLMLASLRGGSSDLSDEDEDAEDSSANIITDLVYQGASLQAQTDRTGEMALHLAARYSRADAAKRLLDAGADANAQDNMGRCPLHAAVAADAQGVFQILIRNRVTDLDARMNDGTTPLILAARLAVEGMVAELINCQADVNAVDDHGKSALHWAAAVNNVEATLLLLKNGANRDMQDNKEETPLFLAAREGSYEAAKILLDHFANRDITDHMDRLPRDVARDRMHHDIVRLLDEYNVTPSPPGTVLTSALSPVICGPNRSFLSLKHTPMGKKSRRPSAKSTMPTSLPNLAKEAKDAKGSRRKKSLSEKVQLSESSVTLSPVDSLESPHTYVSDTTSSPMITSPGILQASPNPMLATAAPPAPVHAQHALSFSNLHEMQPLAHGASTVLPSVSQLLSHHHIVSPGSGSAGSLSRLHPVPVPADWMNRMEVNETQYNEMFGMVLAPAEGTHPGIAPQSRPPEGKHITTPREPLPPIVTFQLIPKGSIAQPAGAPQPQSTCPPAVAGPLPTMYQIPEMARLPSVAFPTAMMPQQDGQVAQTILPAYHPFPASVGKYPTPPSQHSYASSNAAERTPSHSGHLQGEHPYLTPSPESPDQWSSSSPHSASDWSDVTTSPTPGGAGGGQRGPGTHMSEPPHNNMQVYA
Chain of Pro-neuregulin-1, membrane-bound isoform (Homo sapiens) (Q02297 whole entry, looked up, the tested form may be a part, canonical isoform): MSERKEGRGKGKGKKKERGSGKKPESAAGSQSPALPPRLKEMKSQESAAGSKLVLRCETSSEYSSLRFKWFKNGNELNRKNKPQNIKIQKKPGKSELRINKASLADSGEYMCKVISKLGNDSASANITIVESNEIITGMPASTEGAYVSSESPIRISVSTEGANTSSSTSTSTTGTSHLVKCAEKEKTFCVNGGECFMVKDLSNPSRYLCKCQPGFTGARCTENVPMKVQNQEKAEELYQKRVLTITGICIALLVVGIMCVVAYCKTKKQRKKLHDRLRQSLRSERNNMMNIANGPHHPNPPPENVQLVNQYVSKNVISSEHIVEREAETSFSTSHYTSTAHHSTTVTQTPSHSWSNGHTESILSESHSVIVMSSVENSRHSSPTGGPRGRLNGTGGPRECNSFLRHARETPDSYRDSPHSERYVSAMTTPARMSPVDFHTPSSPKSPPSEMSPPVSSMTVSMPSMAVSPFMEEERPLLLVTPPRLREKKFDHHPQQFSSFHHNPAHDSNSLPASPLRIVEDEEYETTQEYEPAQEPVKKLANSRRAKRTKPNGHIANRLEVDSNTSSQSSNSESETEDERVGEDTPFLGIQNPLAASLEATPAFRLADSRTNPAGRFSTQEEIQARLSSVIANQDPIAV

For `C=C[C@H](OC)[C@@H](OC(=O)Nc1ccc(SC)cc1)c1ccc(OCCO)cc1`, the composite z-score is 0.0168 in test [1]; 0.594 in test [2]; -0.0307 in test [3]; 0.778 in test [4]; -0.21 in test [5]; 0.121 in test [6]. Besides, the composite z-score in test [7] was 1.41; in [9], -0.0503; in [10], -0.249. Besides, the z-score in test [8] was 5.3 (inactive).

`Cc1ccc(S[C@]2(C(=O)NCCN3CCOCC3)CC(=O)N(C3CCCCC3)[C@@H]2c2ccc(CO)cc2)cc1`: the composite z-score in test [1] was -0.0386; in [2], -0.439; in test [3] it was -0.158; in [4] it was 0.123; in [5] it was 0.825; in test [6], 1. Also, the composite z-score in test [7] is 1.09; in test [9], 0.283; in test [10], -0.0645. The z-score in [8] was 0.046 (inactive).

Take `COCCn1c(C(=O)N2CCCC2)cc2c1C[C@H]1CN(C(=O)c3ccccc3)[C@@](Cc3ccc(OC)cc3)(C(=O)OC)[C@@H]21`: the composite z-score worked out at 1.42 in test [1]; 1.86 in [2]; 0.264 in test [3]; 0.43 in test [4]; 1.64 in [5]; 2.12 in test [6]. Besides, the composite z-score in test [7] was 0.905; in [9], 0.602; in test [10] it was -0.0994. Moreover, the z-score in test [8] is -1.1 (inactive).

For `COc1ccccc1CN1C(=O)c2ccccc2[C@](Cc2ccccc2I)(C(=O)NC2CC2)[C@@H]1c1ccc(CO)cc1`, the composite z-score in test [1] is -0.532; in [2] it was 0.46; in test [3] it was 0.0673; in [4], 0.531; in test [5] it was 1.32; in test [6], 0.949. Also, the composite z-score in [7] turned out to be 1.42; in [9], 0.653; in [10] it was 0.136. The z-score in test [8] is -2.86 (inactive).

Regarding `CCCNC(=O)[C@@]1(c2ccc([N+](=O)[O-])cc2)CC(=O)N(CC23CC4CC(CC(C4)C2)C3)[C@@H]1c1ccc(CO)cc1I`, the composite z-score in [1] is 0.188; in test [2], 0.388; in test [3], -0.0644; in test [4] it was 0.0889; in [5], 0.906; in test [6], 0.133. The figures for the composite z-score in test [7], in test [9] and in test [10] were 1.01, 0.171 and 0.31, respectively. The z-score in test [8] is -2.05 (inactive).

On to `COC(=O)[C@@]1(Cc2ccc(F)cc2)[C@H]2c3cc(C(=O)N(C)C)n(Cc4ccccn4)c3C[C@H]2CN1C(=O)c1ccccc1`, for which the composite z-score was determined as 0.449 in test [1]; 0.55 in test [2]; 0.25 in test [3]; 0.658 in test [4]; 1.65 in test [5]; 1.42 in test [6]. Further, the composite z-score in test [7] is 1.38; in [9], 1.55; in test [10], 1.49. Moreover, the z-score in test [8] was 3.37 (inactive).

For the molecule `CO[C@H]1O[C@H](CO)[C@@H](OC(=O)Nc2ccc(C(F)(F)F)cc2)[C@H](OC(=O)Nc2ccccc2)[C@@H]1OC(=O)Nc1ccccc1`, the composite z-score is -0.181 in test [1]; -0.0087 in test [2]; 0.113 in test [3]; 0.392 in test [4]; 1.29 in test [5]; 0.781 in [6]. Further, the composite z-score is 0.879 in test [7], 0.234 in [9] and -0.188 in test [10]. Besides, the z-score in [8] was 5.33 (inactive).

For `O=C(CS)NCCCCCNC(=O)[C@H]1C[C@H]2C(=O)N[C@@H](Cc3ccccc3)C(=O)N2[C@H]1c1cccc(OCCO)c1`, the composite z-score in [1] was 0.0238; in test [2], 1.31; in [3], -0.0195; in [4] it was 1.16; in [5] it was 0.617; in test [6], 0.244. Moreover, the composite z-score in test [7] was 1.33; in [9], 0.551; in test [10], -0.156. The z-score in test [8] was -0.676 (inactive).

For the molecule `CN1C(=O)C2C(C1=O)C1C=C(c3ccc(CO)cc3)C2C(C2CC2)N1Cc1cc2c(cc1Br)OCO2` (stereo not given), the composite z-score in test [1] was -0.0526; in test [2], 1.44; in [3], -0.0171; in test [4], 0.561; in test [5], 1.61; in test [6], 1.46. Further, the composite z-score is 1.24 in [7], 0.917 in test [9] and -0.127 in test [10]. The z-score in test [8] is -4.12 (inactive).

Consider `CCOC(=O)C[C@H]1[C@H](OC(=O)c2ccccc2-c2ccccc2)[C@@H](NC(=O)c2ccc(-c3ccccc3)cc2)c2cc(OCCCO)ccc2N1C(=O)c1ccccc1`, for which the composite z-score in [1] is -0.491; in [2], 0.167; in test [3] it was -0.0428; in [4], 0.69; in test [5], 0.56; in [6] it was 0.106. The figures for the composite z-score in [7], in [9] and in test [10] were 0.787, 0.342 and 0.177, respectively. Also, the z-score in test [8] was -0.172 (inactive).
